Assay results published in PubChem BioAssay (NCATS).
Records with an inconclusive call do not appear. Active and inactive are the calls of the source. Calls follow the shape of the dose curve; as a rule, active = well fitted inhibition curve with a large enough effect; inconclusive = small, poorly fitted or top-dose-only effect; inactive = flat fitted curve, though single readings scatter.

biological target: Tyrosyl-DNA phosphodiesterase 1 (Homo sapiens) (UniProt Q9NUW8); experiment: Confirmation Assay for Inhibitors of Tyrosyl-DNA Phosphodiesterase (TDP1) (AID 489007); settings: recombinant human TDP1 enzymatic activity, dose-response; also: nearly all actives have a fitted effect of over 40% in size
Sequence (Q9NUW8 whole entry, looked up): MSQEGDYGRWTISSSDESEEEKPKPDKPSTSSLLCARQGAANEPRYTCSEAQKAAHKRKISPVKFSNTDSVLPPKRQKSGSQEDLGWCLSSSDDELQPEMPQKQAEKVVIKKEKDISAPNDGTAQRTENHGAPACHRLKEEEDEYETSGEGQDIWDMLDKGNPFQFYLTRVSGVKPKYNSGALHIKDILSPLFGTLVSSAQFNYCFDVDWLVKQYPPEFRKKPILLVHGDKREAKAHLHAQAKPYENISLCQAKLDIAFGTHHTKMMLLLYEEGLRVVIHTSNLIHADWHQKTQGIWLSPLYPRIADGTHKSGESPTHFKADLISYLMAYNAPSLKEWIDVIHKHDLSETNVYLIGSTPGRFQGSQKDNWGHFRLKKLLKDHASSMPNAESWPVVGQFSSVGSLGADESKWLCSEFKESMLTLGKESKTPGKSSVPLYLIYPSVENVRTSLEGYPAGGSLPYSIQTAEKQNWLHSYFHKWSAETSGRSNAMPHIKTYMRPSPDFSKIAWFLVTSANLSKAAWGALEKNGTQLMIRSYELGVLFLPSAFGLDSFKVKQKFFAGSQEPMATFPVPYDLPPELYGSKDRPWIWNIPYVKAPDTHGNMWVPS
Procedure, shortened: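 Recombinant human Tdp1 (1 nM final), expressed in E. coli, preincubated 15 min with compound. Then 15 nM 5'-biotin/3'-phosphotyrosine-FITC DNA substrate added for 5 min at room temperature. AlphaScreen beads (10 ug/ml) added for 10 min; cleavage gives signal loss.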
Potency is read from the fitted curve at half-maximal effect.

Potency, active:
O=C(O)CCCN1C(=O)/C(=C\c2ccco2)SC1=S 2.82 µM, Cc1nnc(NC(=O)CCSCCC(=O)Nc2nnc(C)s2)s1 15.8 µM, Cc1ccc(C)n1-c1ccc(C(=O)O)cc1 0.794 µM, O=C(O)CNC(=O)CC1S/C(=N/N=C2/NC(=O)CS2)NC1=O (stereo not given) 89.1 µM, O=C(CSc1nc(NS(=O)(=O)c2ccccc2)cc(=O)[nH]1)Nc1ccc(Cl)cc1 22.4 µM, Clc1ccc(N2N=C(c3cccs3)CC2c2ccco2)cc1 (stereo not given) 11.2 µM, Cc1cc(C)c(C#N)c(SCc2ccccc2)n1 112 µM, O=C(O)c1ccc(-c2ccc(/C=C3\NC(=O)N(Cc4ccc(Cl)cc4)C3=O)o2)cc1 14.1 µM, Cc1cc(C(=O)O)ccc1-c1ccc(/C=C2\NC(=O)N(Cc3ccc(F)cc3)C2=O)o1 4.47 µM, S=c1[nH]nc(-c2cccnc2)n1/N=C/c1ccc(Br)s1 63.1 µM, CCN(CC)C(=O)COc1ccc2oc(-c3ccco3)cc(=O)c2c1 112 µM, COc1ccc2cc(C(=O)Nc3ccccc3)sc(=O)c2c1OC 56.2 µM, O=C(O)/C=C/c1ccc([N+](=O)[O-])o1 50.1 µM, Cc1nc(SCC(=O)O)c(C#N)c2c1CCCC2 8.91 µM, CC(=O)c1ccc(NC(=O)c2noc3c2CCC3)cc1 50.1 µM, Cc1ccnc(NS(=O)(=O)c2ccc(NC(=O)C3C4C=CC(C4)C3C(=O)O)cc2)n1 (stereo not given) 35.5 µM, O=C(CCc1n[nH]c(=O)[nH]c1=O)N/N=C/c1ccco1 31.6 µM, Cc1ccc(/C=C2/C(=O)c3ccc(C(=O)O)cc3C2=O)o1 14.1 µM, Cc1ccc(Oc2cc(-n3nc(C)cc3C)ncn2)cc1 112 µM, NC(=O)c1oc2ccccc2c1NC(=O)c1nc2ccccc2s1 15.8 µM, O=C(O)c1cc(-c2ccc(/C=N/N3C(=O)C4C5C=CC(C6CC56)C4C3=O)o2)ccc1Cl (stereo not given) 31.6 µM, O=C(O)Cc1ccc(NC(=O)C2CC=CCC2C(=O)O)cc1 (stereo not given) 14.1 µM, O=C(O)C1Cc2ccccc2CN1C(=O)COc1ccc(Br)cc1 (stereo not given) 15.8 µM, CC1=CCC(C(=O)O)C(C(=O)Nc2ccc(-c3nc4ccc(C)cc4s3)cc2)C1 (stereo not given) 31.6 µM, Cc1ccc(C(=O)O)cc1-n1c(C)cc(C=O)c1C 15.8 µM
